PubChem BioAssay (NCI)
“And” between values parts separate entries of the source, which are not always exact repeats. Identical values can stand only once. This is part of a sample that, as a whole, favours compounds with a hit. Of some 83,000 tested, about 20% had one in any assay.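 Note: values are percent growth. 100 is the growth of untreated cells, values between 100 and 0 indicate rising inhibition; between -100 and 0 indicates cell death.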 The source made the active and inactive calls. Rule for the calls: active = growth percent below 10; inactive = the rest.

Legend:
Assay in all cases: NCI-60 one-dose screen, 48 h (100 = growth as untreated, 0 = no growth, -100 = all killed)
Conditions in all cases: 10 µM unless noted
SR leukemia = test system: SR leukemia
RPMI-8226 leukemia = test system: RPMI-8226 leukemia
OVCAR-5 ovarian = test system: OVCAR-5 ovarian
OVCAR-4 ovarian = test system: OVCAR-4 ovarian
SK-OV-3 ovarian = test system: SK-OV-3 ovarian
IGROV1 ovarian = test system: IGROV1 ovarian
OVCAR-3 ovarian = test system: OVCAR-3 ovarian
HS 578T breast = test system: HS 578T breast
NCI/ADR-RES ovarian = test system: NCI/ADR-RES ovarian
T-47D breast = test system: T-47D breast
BT-549 breast = test system: BT-549 breast
MDA-MB-435 melanoma = test system: MDA-MB-435 melanoma
SW-620 colon = test system: SW-620 colon
MCF7 breast = test system: MCF7 breast
HCT-116 colon = test system: HCT-116 colon
HCC-2998 colon = test system: HCC-2998 colon
KM12 colon = test system: KM12 colon

Measured: growth

Nc1ccccc1SC(CC(=O)c1ccccc1)c1cccc([N+](=O)[O-])c1 (stereo unspecified)
active: RPMI-8226 leukemia -30.1% and -4.39% | HCT-116 colon -71.2% and -58.6%
70.2% (inactive) and 2.4% (active): SR leukemia
inactive: OVCAR-5 ovarian 105% and 119% | OVCAR-4 ovarian 89% and 74.5% | SK-OV-3 ovarian 104% and 109% | IGROV1 ovarian 127% and 96.5% | OVCAR-3 ovarian 104% and 66.5% | HS 578T breast 106% and 110% | NCI/ADR-RES ovarian 91.4% and 92.9% | T-47D breast 88.3% and 90% | BT-549 breast 103% and 88.9% | MDA-MB-435 melanoma 102% and 85.5% | MCF7 breast 19.3% and 19% | HCC-2998 colon 110% | KM12 colon 73.9%
14.1% (inactive) and 1.5% (active): SW-620 colon

CC1CC(O)CC(C)(C)C1.CC1CC(O)CC(C)(C)C1.CC1CC(O)CC(C)(C)C1.CC1CC(O)CC(C)(C)C1.[Ti] (stereo unspecified)
inactive: SR leukemia 81.1% | RPMI-8226 leukemia 96.5% | OVCAR-5 ovarian 114% | OVCAR-4 ovarian 127% | SK-OV-3 ovarian 91.4% | IGROV1 ovarian 101% | OVCAR-3 ovarian 122% | HS 578T breast 99.9% | NCI/ADR-RES ovarian 99.1% | T-47D breast 92.7% | MDA-MB-435 melanoma 99.6% | SW-620 colon 99.8% | MCF7 breast 99.8% | HCT-116 colon 99.5% | HCC-2998 colon 110% | KM12 colon 103%

Cc1ccc(N)cc1S(=O)(=O)O
inactive: SR leukemia 89.6% and 90.4% | RPMI-8226 leukemia 103% and 102% | OVCAR-5 ovarian 108% and 125% | OVCAR-4 ovarian 104% | SK-OV-3 ovarian 106% and 116% | IGROV1 ovarian 109% and 113% | OVCAR-3 ovarian 108% and 117% | HS 578T breast 100% and 94.9% | NCI/ADR-RES ovarian 106% and 113% | T-47D breast 103% and 117% | MDA-MB-435 melanoma 115% and 109% | SW-620 colon 104% and 105% | MCF7 breast 105% and 98.8% | HCT-116 colon 103% | HCC-2998 colon 109% and 108% | KM12 colon 98.7% and 104%

CC(=O)C[n+]1ccccc1Sc1ccc(Cl)cc1
inactive: SR leukemia 57.4% | RPMI-8226 leukemia 84.7% | OVCAR-5 ovarian 148% | OVCAR-4 ovarian 93.7% | SK-OV-3 ovarian 109% | IGROV1 ovarian 101% | OVCAR-3 ovarian 100% | HS 578T breast 84.3% | NCI/ADR-RES ovarian 111% | BT-549 breast 30% | MDA-MB-435 melanoma 78% | MCF7 breast 65% | HCC-2998 colon 128% | KM12 colon 79.2%

O=c1[nH]c(=O)n(C2OC(CO)C(O)C2O)cc1I (stereo unspecified)
inactive: SR leukemia 96.1% and 114% | RPMI-8226 leukemia 107% | OVCAR-5 ovarian 107% and 104% | OVCAR-4 ovarian 100% and 102% | SK-OV-3 ovarian 110% and 102% | IGROV1 ovarian 103% and 106% | OVCAR-3 ovarian 117% and 121% | HS 578T breast 108% and 98.3% | NCI/ADR-RES ovarian 109% and 97.4% | T-47D breast 105% and 100% | BT-549 breast 143% and 108% | MDA-MB-435 melanoma 106% and 95% | SW-620 colon 101% | MCF7 breast 89% and 107% | HCT-116 colon 109% and 95.8% | HCC-2998 colon 109% and 95.8% | KM12 colon 109% and 100%

C/C(=C\c1ccccc1)C(O)C(=O)c1nc2ccc([N+](=O)[O-])cc2[nH]c1=O (stereo unspecified)
inactive: SR leukemia 102% | RPMI-8226 leukemia 90.2% | OVCAR-5 ovarian 96% | OVCAR-4 ovarian 114% | SK-OV-3 ovarian 105% | OVCAR-3 ovarian 113% | HS 578T breast 94.7% | NCI/ADR-RES ovarian 87.7% | T-47D breast 77.5% | BT-549 breast 78.9% | MDA-MB-435 melanoma 99.5% | SW-620 colon 104% | MCF7 breast 79.3% | HCT-116 colon 91.4% | HCC-2998 colon 106% | KM12 colon 90.3%
